# According to article PMC4336329 (PLoS ONE, 2015):
# The campaign covered roughly 310,000 compounds. About 14,000 (4.5%) showed an effect of 50% or more. Effects have a minus sign here. The list comes from a sample in which strong results are over-represented; it also holds similar structures and randomly drawn compounds.
# Target: human ether-à-go-go-related gene (hERG) potassium channel (human, UniProt Q12809)
# Test: primary screen, population patch clamp on CHO cells stably expressing hERG; higher = less effect of the substance
# 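Also: peak tail current of the secondary pulse compared with the same well before compound.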
# Chain of human ether-à-go-go-related gene (hERG) potassium channel (Q12809 whole entry, looked up): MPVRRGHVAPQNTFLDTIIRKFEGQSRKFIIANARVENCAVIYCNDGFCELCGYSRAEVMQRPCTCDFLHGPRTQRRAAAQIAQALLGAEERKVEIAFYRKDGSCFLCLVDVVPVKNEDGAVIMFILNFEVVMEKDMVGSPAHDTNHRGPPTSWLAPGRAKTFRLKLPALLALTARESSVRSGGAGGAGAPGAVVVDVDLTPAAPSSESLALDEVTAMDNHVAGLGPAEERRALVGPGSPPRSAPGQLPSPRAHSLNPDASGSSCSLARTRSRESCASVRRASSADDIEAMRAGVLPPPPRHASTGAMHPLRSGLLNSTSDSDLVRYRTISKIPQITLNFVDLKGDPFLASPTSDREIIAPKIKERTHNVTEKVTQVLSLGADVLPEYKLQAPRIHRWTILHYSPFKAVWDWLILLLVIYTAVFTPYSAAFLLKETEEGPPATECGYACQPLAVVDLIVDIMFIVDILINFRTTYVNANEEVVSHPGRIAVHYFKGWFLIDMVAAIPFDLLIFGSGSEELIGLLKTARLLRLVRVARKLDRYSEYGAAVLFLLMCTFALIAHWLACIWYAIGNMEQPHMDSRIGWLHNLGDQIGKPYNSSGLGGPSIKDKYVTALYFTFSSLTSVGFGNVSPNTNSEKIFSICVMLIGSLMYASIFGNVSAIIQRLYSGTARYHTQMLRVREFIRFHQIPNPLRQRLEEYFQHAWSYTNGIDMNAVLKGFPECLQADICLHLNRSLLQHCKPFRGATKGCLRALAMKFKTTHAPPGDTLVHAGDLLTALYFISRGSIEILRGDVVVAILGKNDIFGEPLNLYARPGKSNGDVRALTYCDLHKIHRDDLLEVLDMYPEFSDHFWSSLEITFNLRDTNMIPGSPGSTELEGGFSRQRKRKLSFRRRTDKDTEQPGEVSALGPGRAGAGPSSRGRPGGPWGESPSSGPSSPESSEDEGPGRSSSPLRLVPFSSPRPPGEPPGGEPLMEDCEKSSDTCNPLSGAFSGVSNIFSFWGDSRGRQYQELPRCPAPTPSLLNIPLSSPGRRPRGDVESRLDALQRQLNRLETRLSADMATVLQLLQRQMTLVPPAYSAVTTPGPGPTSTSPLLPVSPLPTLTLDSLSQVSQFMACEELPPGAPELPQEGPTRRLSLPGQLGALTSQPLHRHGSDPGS
row,SMILES,"hERG current change (%, negative = inhibition) at 10uM [%]"
1,Cc1ccccc1C(NC(N)=O)c1ccccc1 (centres unmarked),0.289
2,CCN(CC)CCN(C(=O)C1=COCCO1)c1nc2ccc(C)cc2s1.Cl,-78.3
3,Nc1c(C(=O)NCc2ccc3c(c2)OCO3)c2nc3ccccc3nc2n1CCCN1CCOCC1,1.46
4,O=C(O)Cc1sc(Nc2ccccc2)nc1-c1ccc(Cl)cc1,14.6
5,COc1cc2c(cc1OC)CN(Cc1cc(=O)oc3cc(C)c(C)cc13)CC2,-37.6
6,CCOC(=O)C1CCCN(C(=O)Cn2nc(C)n3c(cc4c(OC)cccc43)c2=O)C1 (centres unmarked),-6.37
7,CSCCC(NC(=O)c1ccco1)C(=O)NCC(c1ccccc1)N(C)C (centres unmarked),-9.02
8,Nc1nc(-c2ccco2)nn1C(=O)CCc1ccccc1,-0.902
9,Cc1cc(C)cc(C(=O)OCC(=O)Nc2ncccn2)c1,-0.75
10,Cc1ccc(NC(=O)/C(=C\c2cccnc2)NC(=O)c2ccccc2)cc1,-46
11,COCCNC(=O)Cn1cc2c(n1)CCC(C)C2 (centres unmarked),21.2
12,O=C(COC(=O)c1ccc(O)cc1)NC1CCCCCC1,7.22
13,COc1ccccc1N1CCN(C2CC(=O)N(c3cccc(Br)c3)C2=O)CC1 (centres unmarked),-53.7
14,COCCNc1oc(-c2ccc(C)cc2)nc1C#N,8.26
15,CSc1ccc(C(=O)C2CCCN(Cc3ccn[nH]3)C2)cc1 (centres unmarked),-26.6
16,COc1ccc(OCC(=O)N2CCN(C(=O)Cc3ccccc3)CC2)cc1,-32.5
17,CC1(c2nnc(Cc3ccccc3)o2)CC(c2cccc(F)c2)=NO1 (centres unmarked),-3.35
18,CN(C)CCNC(=O)c1ccccc1-c1ccccc1,-1.88
19,O=C(Cc1ccc([N+](=O)[O-])cc1)N1CCCCCC1,-21.9
20,CCN(CC)CC#CCC(O)(c1ccccc1)c1ccccc1,-25.1
21,Cc1ccc(NC(=S)N(CCN2CCOCC2)Cc2cc3cc4c(cc3[nH]c2=O)OCCO4)cc1,-14.3
22,CN(C)S(=O)(=O)c1cccc(C(=O)Nc2ccc3c(c2)CCC3)c1,-21.9

row,SMILES,"hERG current change (%, negative = inhibition) at 10uM [%]"
1,O=C(CSc1nc2ccc(Cl)cc2[nH]1)N1CCN(C(=O)c2ccco2)CC1,-56.1
2,CCOCCCNC(=O)c1cc(-c2ccc(Br)s2)nc2ccccc12,15
3,COCCNC(=O)C1CC(=O)N(c2ccc(F)c(Cl)c2)C1 (centres unmarked),-2.89
4,CC(O)c1c(OCc2ccccc2)ncnc1OCc1ccccc1 (centres unmarked),-15.5
5,Cl.NS(=O)(=O)c1ccc(CCNCc2cc(Br)ccc2OCc2ccccc2F)cc1,-75.9
6,Cc1cc(C(=O)Nc2cc(C(F)(F)F)ccc2N2CCOCC2)no1,5.97
7,CCCc1ccc(S(=O)(=O)N2CCN(C(C)C(=O)NCc3ccc(OC)cc3)CC2)cc1 (centres unmarked),-57.4
8,COc1ccc(-c2cnc(SCCNC(=O)c3ccc4c(c3)OCO4)[nH]2)cc1,-5.44
9,C=CCNC(=O)/C(=C/c1ccccc1OCC)NC(=O)c1ccccc1,2.63
10,CCCCC(=O)C1CCN(Cc2ccccc2)CC1,-34.5
11,CC(=O)Nc1ccc(OCC(O)CN2CCCCC2C)cc1.Cl (centres unmarked),3.85
12,Cc1ccc2nc(Cl)c(/C=N/NC(=O)[C@H]3C[C@@H]3c3ccccc3)cc2c1,19.5
13,COc1ccccc1OCc1ccc(C(=O)N(C)c2ccccc2)o1,7.76
14,O=C(CSc1nnc2n(C3CCCC3)c(=O)c3ccccc3n12)N1CCCCCC1,-51.1
15,Cc1ccc(S(=O)(=O)N2CCC(n3nnc4cc(C)ccc43)CC2)cc1,-28.9
16,Cc1c(Cl)c(C(=O)Nc2nc3ccccc3n2CCN2CCCCC2)nn1C,-68.1
17,COc1ccc(NC(=O)CN2CCN(c3c(C)cccc3C)CC2)cc1,-24.4
18,Cc1oc2ncnc(N)c2c1C,8.52
19,Cn1c(Cc2cccs2)nnc1SC/C=C/c1ccccc1,-0.882
20,O=C(Cc1ccccc1)Nc1ccc(N2CCOCC2)cc1N1CCOCC1,-0.646
21,O=C1CC2(CCN(C(=O)c3cccc(Cl)c3)CC2)Oc2ccccc21,-78.5
22,COc1ccc(CNS(=O)(=O)c2ccc(S(=O)(=O)NC3CC3)cc2)cc1,17.9
